# Screening data deposited in PubChem by National Center for Advancing Translational Sciences (NCATS).
# TbPYK inhibitor: inhibitors of Trypanosoma brucei pyruvate kinase | Q57TT1 | TbPYK enzyme, Kinase-Glo Plus ATP luminescence, 45 min | Potency, µM (titrated, usually from 76.8 µM), usual class: inhibitors | 410,000 tested, 0.12% active | AID 624173; further: nearly all actives have a fitted effect of over 50% in size
#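 ADP (130 uM final) triggers the TbPYK reaction after compound addition; incubation is 45 min at room temperature. Kinase-Glo Plus is then added and luminescence imaged. Normalized data are fitted to concentration-effect curves.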
# HCMV antiviral: blocks human cytomegalovirus replication | HFF cells, HCMV-luciferase reporter, 72 h; hits give low values | activity change, negative = inhibition, % at 57.5 µM | 410,000 tested, 4.5% active | AID 1259415; in the data active means activity change below about -60%; inconclusive means no clear call, values can overlap the other calls; inactive means above about -39%
#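 Luciferase read-out from HCMV-luciferase-infected HFFs (MOI 1 PFU/cell) 72 h post infection at 37C; compounds added after 16 h cell attachment; activity normalized between buffer-only basal and Salinomycin (10uM) inhibitor controls.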
# Giardia FBPA inh: inhibitors of Giardia lamblia fructose-1,6-bisphosphate aldolase; Potency, µM (titrated, usually from 59.6 µM), hits mostly inhibitors; 290,000 tested, 0.71% active; purified Giardia FBPA; AID 2451; further: nearly all actives have a fitted effect of over 55% in size
# Target sequence (A8B2U2 whole entry, looked up): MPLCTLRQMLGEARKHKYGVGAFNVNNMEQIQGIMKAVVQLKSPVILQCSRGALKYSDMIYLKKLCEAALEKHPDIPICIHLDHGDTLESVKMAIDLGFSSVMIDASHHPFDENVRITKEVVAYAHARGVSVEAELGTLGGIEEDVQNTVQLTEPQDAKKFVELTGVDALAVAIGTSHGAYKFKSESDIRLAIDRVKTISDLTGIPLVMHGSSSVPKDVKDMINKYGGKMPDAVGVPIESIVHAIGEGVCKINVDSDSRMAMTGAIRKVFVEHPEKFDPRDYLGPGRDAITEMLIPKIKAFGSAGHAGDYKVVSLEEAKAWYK
#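 Giardia FBPA (40 nM reagent) was preincubated 10 min at RT with compound (up to 57.5 uM final), then substrate plus GAPDH/TPI/NAD/arsenate coupling system with diaphorase/resazurin was added; resorufin fluorescence (525/598 nm) was read after 20 min.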
# RE007 growth inh: less growth of the S. pombe RE007 Vpr strain. S. pombe RE007 Vpr strain, BacTiter-Glo ATP luminescence, 24 h. Potency, µM (doses to about 92.2 µM), most hits filed as inhibitors. 360,000 tested, 0.21% active. AID 651644; active means well fitted falling curve with a large enough effect; inconclusive means small, poorly fitted or top-dose-only effect; inactive means no such curve, though single readings can be large or run the other way; further: nearly all actives have a fitted effect of over 50% in size
#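 Fission yeast RE007 carrying one integrated HIV-1 vpr copy, seeded at OD 0.01 in PMG+AL medium with 23 nL pinned compound. Grown 24 h at 30 degrees; viability read by BacTiter-Glo luminescence after 5 min.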
# Sm TGR inh: blocks Schistosoma mansoni thioredoxin glutathione reductase; Q962Y6; 360,000 tested, 3% active; Potency, µM (series often up to 114 µM), usual class: inhibitors; AID 485364; purified TGR, DTNB reduction, TNB absorbance 405 nm; further: nearly all actives have a fitted effect of over 60% in size
#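 TGR 20 nM + NADPH 100 uM (dispensed conc.), cpd preinc 15 min RT; start with NADPH (500 uM addition) then DTNB (15 mM addition). Kinetic TNB absorbance, 405 nm filter. Four-parameter Hill fit across titration.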
# FMDV antiviral: foot and mouth disease virus antiviral activity | 410,000 tested, 1.2% active | AID 1159524 | FMDV antiviral cell-based qHTS | Potency, µM (doses to about 57.9 µM), actives largely listed as inhibitors; calls by dose curve; tested in HEK293T cells; further: read-out not given here; nearly all actives have a fitted effect of over 45% in size
# Numbers stand for hits; . = inactive; ? = inconclusive; / = not tested or not shown. The list is not random: actives were taken first. Their share in the collection is about 7.7%. Unless noted, the call rests on the fitted dose curve; in most records, active means well fitted curve in the direction sought with a large enough effect; inconclusive means small, poorly fitted or top-dose-only effect, or another doubt; inactive means no such curve, though single readings can be large; an effect the other way counts as inactive or inconclusive.
SMILES,TbPYK inhibitor,HCMV antiviral,Giardia FBPA inh,RE007 growth inh,Sm TGR inh,FMDV antiviral
C/C(=C\c1ccco1)CN1CCOc2ccc(CN3CCC(Oc4cccnc4)CC3)cc2C1,/,/,/,/,/,.
O=C(/C=C/c1ccc2c(c1)OCO2)NCc1ccco1,.,.,.,.,40µM,.
COc1cccc(CNc2nc(NCC3CC3)nc3ccsc23)c1OC,.,?,/,.,/,?
O=C(Nc1nc(-c2ccc(Cl)cc2Cl)cs1)c1ccc(OCC2CCCO2)cc1 (stereo unspecified),.,-63,.,.,.,?
CC(C)CC(NC(=O)/C(=C/c1ccco1)NC(=O)c1ccc(Br)o1)C(=O)O (stereo unspecified),.,.,.,.,44.7µM,.
O=[N+]([O-])c1ccc(SNc2ccccc2)c([N+](=O)[O-])c1,.,?,/,.,/,.
CN(Cc1ccccc1)C(=O)c1ccc(CSc2nc3cccnc3n2Cc2ccccc2)cc1,.,-70.8,/,/,.,?
CCOc1ccc(OCCCC(=O)Nc2cc(Cl)ccc2-n2cncn2)cc1,.,-72,/,.,.,?
COc1cccc(COc2cc3ccccc3nc2C)c1,.,-79,.,.,.,?
COc1ccc(NS(=O)(=O)c2ccc(-n3cccn3)cc2)cc1OC,.,?,/,/,.,?
CCN=C1S/C(=C\c2ccc(Sc3ccc(Cl)cc3)o2)C(=O)N1CC,.,.,.,.,45µM,.
Cc1csc(N/N=C/c2ccc([N+](=O)[O-])cc2)n1,.,.,.,.,.,.
CNc1c2cccc(C)c2nc2c(C(=O)NCCN(C)C)cccc12,.,-100,/,.,/,?
COc1cc2ccccc2cc1C(=O)Nc1ccc2oc(-c3cccc(C)c3)nc2c1,.,.,/,/,.,.
CC(C)CNS(=O)(=O)c1ccc(CCC(=O)NCc2ccncc2)cc1,.,.,.,.,.,.
COc1ccccc1C1C(C#N)=C(N)Oc2cc(C)n(CCCn3ccnc3)c(=O)c21 (stereo unspecified),.,.,?,.,50µM,.
C=CCNc1cccc2c1S(=O)(=O)N[C@@H](Cc1ccccc1)CO2,/,.,/,/,/,/
CC(=O)c1c(C)n(-c2ccc(Cl)cc2)c2ccc(O)cc12,.,.,.,.,.,.
O=C(COC(=O)c1cc([N+](=O)[O-])ccc1N1CCOCC1)Nc1cccc(F)c1,.,.,/,.,.,40µM
CCN=C1S/C(=C/c2ccc(-c3ccc(F)cc3)o2)C(=O)N1CC,.,/,.,.,45µM,.
CCN1C/C(=C\c2cccc([N+](=O)[O-])c2)C(=O)/C(=C/c2cccc([N+](=O)[O-])c2)C1,.,-100.4,.,?,.,1.12µM
O=C(O)c1cc(/C=C/c2ccc(N3CCOCC3)cc2)nc2ccccc12,.,.,.,16µM,.,10µM
O=C(CSc1nnc(SCc2ccccc2)s1)N/N=C/C=C\c1ccco1,.,?,.,.,31.6µM,.
CC1(C(=O)NCc2ccccc2)CN(S(C)(=O)=O)CC(=O)N1CCCn1ccnc1 (stereo unspecified),/,.,/,.,/,.
CCOc1ccc(-n2c(-c3ccc(Cl)cc3)c[n+]3c2SCC3)cc1,.,?,.,.,.,?
SMILES,TbPYK inhibitor,HCMV antiviral,Giardia FBPA inh,RE007 growth inh,Sm TGR inh,FMDV antiviral
CCOC(=O)c1c(NC(=S)N2CCCCC2)sc2c1CCN(C(=O)OCC)C2,.,-98,.,.,.,.
Nc1ccccc1C(=O)NCc1ccco1,.,.,.,.,?,.
CC(=O)c1cccc(NC(=O)Cn2cc(C(=O)c3cccc(Cl)c3)c(=O)c3ccc(C)nc32)c1,.,.,/,/,.,.
CCOc1ccc(CCNC(=O)Cn2nc(CC)n3c(cc4sccc43)c2=O)cc1,.,.,/,/,.,.
Cc1cc(C)c2c(=O)n(CC(=O)NC3CCCC3)sc2n1,10µM,?,.,.,?,.
COCC(=O)N1CC(=O)N2[C@@H](CO)[C@H](c3ccc(Br)cc3)[C@@H]2C1,/,.,/,/,/,/
CC(C)c1ccc(S(=O)(=O)NCc2ccc3c(c2)CCN3C(=O)c2ccccc2)cc1,.,-66,/,/,.,.
CCc1cc(=O)oc2c3c(cc(OCC(=O)NCCCC(=O)O)c12)OC(C)(C)CC3,.,.,.,.,.,.
NC(=S)N/N=C/c1ccc(-c2ccc([N+](=O)[O-])cc2)o1,.,.,?,.,28µM,.
C=CCNC(=S)Nc1sc2c(c1C(=O)OCC)CCN(C(=O)OCC)C2,.,.,.,.,.,.
CS(=O)(=O)c1ccc(-n2nnc3ccccc32)c([N+](=O)[O-])c1,.,.,.,.,.,.
CC(=O)N1CCN(c2csc3ccc(Cl)cc3c2=O)CC1,.,.,/,/,.,.
Cn1c(O)c(N=Nc2ccc(S(=O)(=O)N3CCOCC3)cc2)c(=O)n(C)c1=O,.,?,.,.,.,.
C/C(=N\NC(=O)C1COc2ccccc2O1)c1ccccn1 (stereo unspecified),.,-102,.,?,.,.
C=CCn1c(SCC(=O)NCC2CCCO2)nc2scc(-c3ccc(OC)cc3)c2c1=O (stereo unspecified),.,.,.,.,.,.
CCOC(=O)c1cc2c(=O)n3ccccc3nc2n(Cc2ccco2)c1=NC(=O)c1ccc(Br)cc1,.,.,/,/,?,.
COc1ccc(S(=O)(=O)NCCc2sc(-c3cccc(F)c3)nc2C)cc1,.,.,/,/,.,.
CC(=O)OC(/C(O)=C(\C#N)c1nc2ccccc2[nH]1)c1ccccc1 (stereo unspecified),.,-96,.,.,.,/
COc1ccc(CCNC(=S)Nc2ccc(OC)cc2)cc1,.,-66,.,.,.,.
CN(Cc1ccccc1)C(=O)CC(=O)N(C)Cc1ccccc1,.,.,.,.,.,.
O=C(CSc1nnc(C2CC2)n1Cc1ccco1)NCC(F)(F)F,.,.,.,.,35µM,.
CCN(CC)c1ccc(/C=N/NC(=O)CNC(=O)C2COc3ccccc3O2)c(O)c1 (stereo unspecified),.,-96.9,.,.,.,.
CCc1ccc(S(=O)(=O)c2nnn3c2nc(Nc2cccc(C)c2C)c2sccc23)cc1,.,.,/,/,.,.
CC1(C)CC(=O)C(N=Nc2ccc(S(=O)(=O)N3CCOCC3)cc2)=C(O)C1,.,.,.,.,39.8µM,.
CCOC(=O)c1sc(N)c(C(=O)OCC)c1COC(=O)C1CC(=O)N(Cc2ccco2)C1 (stereo unspecified),.,.,.,.,40µM,.
COc1ccc(C(=O)Nc2ccccc2C(=O)OCc2cc(=O)n3c4c(sc3n2)CCCC4)cc1,.,.,/,/,.,.
Cc1ccc(-c2nnc(Nc3ccc(O)cc3)c3ccccc23)cc1S(=O)(=O)NCC1CCCO1 (stereo unspecified),.,-71,/,/,.,.
CN(C)C(=O)[C@@H]1C[C@@H](Sc2nc3ccccc3[nH]2)CN1Cc1ccnc2ccccc12,/,/,/,/,/,.
